Our source for the growth values is PubChem BioAssay (NCI).

Some test systems named below: HCT-15 colon; HT29 colon; SNB-75 CNS; SNB-19 CNS; U251 CNS; PC-3 prostate; SK-MEL-5 melanoma; UACC-62 melanoma; LOX IMVI melanoma; SK-MEL-28 melanoma; SK-MEL-2 melanoma; EKVX NSCLC; SN12C renal; UO-31 renal; TK-10 renal; ACHN renal; CAKI-1 renal; A498 renal; CCRF-CEM leukemia; MOLT-4 leukemia.
Common to all, as to test: NCI-60 one-dose screen, 48 h (100 = growth as untreated, 0 = no growth, -100 = all killed)
Holding throughout (details): 10 µM unless noted

This is part of a sample that, as a whole, favours compounds with a hit. Of some 83,000 tested, about 20% had one in any assay.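 Results are percent growth after 48 hours of single-concentration exposure. 100 means growth as in untreated cells, lower positive values show inhibition; negative values down to -100 show cell death.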 Unmarked numbers belong to inactive results. The source made the active and inactive calls. The calls were made as follows: active = growth percent below 10; inactive = the rest.

Turning to `C=C(C)[C@@H]1CC[C@]2(CO)CC[C@]3(C)[C@H](CC[C@@H]4[C@@](C)(CCCN)[C@H](C(=C)C)CC[C@]43C)[C@@H]12`, the growth in the test on HCT-15 colon is -81.7% (active); in the test on HT29 colon it was -54.4% (active); in the test on SNB-75 CNS, -91.9% (active); in the test with SNB-19 CNS, 1.21% (active); with U251 CNS it was -88.6% (active); with PC-3 prostate, 0.447% (active). Further, the growth with SK-MEL-5 melanoma is -87.5% (active); with UACC-62 melanoma, -88.6% (active); in the test with LOX IMVI melanoma, -97.8% (active); in the test on SK-MEL-28 melanoma, -98.3% (active); in the test on SK-MEL-2 melanoma, -61.6% (active); with EKVX NSCLC, -12.9% (active). The growth is -97.6% (active) with SN12C renal; -43.4% (active) in the test with UO-31 renal; -62.9% (active) in the test with TK-10 renal; -100% (active) in the test on ACHN renal; -54.9% (active) with CAKI-1 renal; -85.7% (active) in the test with A498 renal. Further, the growth in the test with CCRF-CEM leukemia was -16% (active); with MOLT-4 leukemia it was -32.4% (active).
Turning to `COc1ccc(/C=C2\c3cc(OC)c(OC)c(OC)c3CC[C@@H]2O)cc1F`, the growth with HCT-15 colon was 20.7%; in the test on HT29 colon it was 11.9%; in the test with SNB-75 CNS, 14.5%; with SNB-19 CNS it was 42.4%; in the test on U251 CNS it was 20.1%; in the test on PC-3 prostate, 23.1%. For the same compound, the growth with SK-MEL-5 melanoma was 23.8%; with UACC-62 melanoma, 34.2%; with LOX IMVI melanoma, 37.3%; in the test on SK-MEL-28 melanoma it was 70.1%; in the test with SK-MEL-2 melanoma, 41.6%; with EKVX NSCLC, 44.1%. Also, the growth with SN12C renal is 53.2%; in the test on UO-31 renal, 47.7%; in the test with TK-10 renal it was 57.9%; in the test on ACHN renal, 43%; in the test on CAKI-1 renal it was 48.4%; in the test on A498 renal, 8.33% (active). The growth in the test on CCRF-CEM leukemia was 12.8%; in the test with MOLT-4 leukemia, 21.5%.
For the compound `CC(=O)c1ccc(-n2cc(CN3CCN(c4cc5c(cc4F)c(=O)c(C(=O)O)cn5C4CC4)CC3)nn2)cc1`, the growth in the test on HCT-15 colon was 93.8%; with HT29 colon it was 90.8%; with SNB-75 CNS, 92.7%; in the test on SNB-19 CNS, 98.2%; in the test on U251 CNS, 98.4%; in the test with PC-3 prostate, 83.9%. Also, the growth in the test on SK-MEL-5 melanoma is 84.3%; in the test with UACC-62 melanoma it was 90.5%; with LOX IMVI melanoma, 55.4%; in the test with SK-MEL-28 melanoma it was 99.3%; in the test on SK-MEL-2 melanoma, 96.4%; with EKVX NSCLC it was 88.5%. Further, the growth was 103% in the test on SN12C renal; 63.1% in the test on UO-31 renal; 103% with TK-10 renal; 96.7% with ACHN renal; 87.8% in the test on CAKI-1 renal; 76.7% with A498 renal. Besides, the growth is 111% in the test on CCRF-CEM leukemia and 102% in the test on MOLT-4 leukemia.
In the case of `CCCCCCCCCCCCCCCCCCOc1ccccc1CC(=O)NCC[N+](C)(C)C`, the growth is 87.4% with HCT-15 colon; 12.5% in the test with HT29 colon; 22.9% in the test with SNB-75 CNS; 12.5% with SNB-19 CNS; -58.5% (active) in the test with U251 CNS; -33% (active) in the test with PC-3 prostate. Besides, the growth in the test with SK-MEL-5 melanoma is 63.7%; in the test with UACC-62 melanoma, 42%; in the test with LOX IMVI melanoma, 33.4%; in the test on SK-MEL-28 melanoma, 80.1%; in the test with SK-MEL-2 melanoma, 68.8%; in the test with EKVX NSCLC, 89.3%. In addition, the growth in the test with SN12C renal is 23.5%; in the test with UO-31 renal, 80.2%; in the test on TK-10 renal, -21.4% (active); with ACHN renal, 78.3%; in the test on CAKI-1 renal, 18.7%; in the test with A498 renal, 65.6%. The growth was -5.38% (active) with CCRF-CEM leukemia and 17.1% with MOLT-4 leukemia.
On to `CC(C)(C)c1ccc(S(=O)(=O)Oc2ccc(-c3sc4cc(OS(=O)(=O)c5ccc(C(C)(C)C)cc5)ccc4c3C(=O)c3ccc(OCCN4CCCCC4)cc3)cc2)cc1`, for which the growth in the test on HCT-15 colon was 97.8%; in the test on HT29 colon it was 90.8%; in the test with SNB-75 CNS, 56.6%; in the test on SNB-19 CNS, 97.6%; in the test on U251 CNS, 103%; with PC-3 prostate it was 88.8%. Besides, the growth is 99.6% with SK-MEL-5 melanoma; 95% with UACC-62 melanoma; 99.9% in the test on LOX IMVI melanoma; 97.8% in the test on SK-MEL-28 melanoma; 89.9% in the test on SK-MEL-2 melanoma; 83.8% with EKVX NSCLC. The growth in the test on SN12C renal is 98.9%; with UO-31 renal, 74.6%; with TK-10 renal it was 90.4%; in the test with ACHN renal it was 98.1%; in the test on CAKI-1 renal, 95.7%; in the test on A498 renal, 105%. Also, the growth in the test with CCRF-CEM leukemia is 93.4%; in the test on MOLT-4 leukemia, 95.7%.
For the compound `COc1ccccc1/C=C/C(=O)Nc1ccc(F)cc1`, the growth with HCT-15 colon was 98.4%; in the test on HT29 colon, 89.1%; in the test on SNB-75 CNS, 77.9%; in the test on SNB-19 CNS it was 99.8%; in the test on U251 CNS, 108%; in the test on PC-3 prostate it was 95.7%. The growth in the test with SK-MEL-5 melanoma was 95.1%; with UACC-62 melanoma, 89.8%; in the test on LOX IMVI melanoma it was 100%; in the test on SK-MEL-28 melanoma, 108%; in the test with SK-MEL-2 melanoma it was 99.1%; with EKVX NSCLC, 73.2%. Also, the growth is 111% in the test with SN12C renal; 87.6% in the test with UO-31 renal; 128% in the test with TK-10 renal; 101% in the test on ACHN renal; 90.7% with CAKI-1 renal; 102% in the test with A498 renal. Moreover, the growth with CCRF-CEM leukemia was 97.6%; with MOLT-4 leukemia it was 88.1%.
In the case of `Fc1cccc(CNc2c3ccccc3nc3ccccc23)c1`, the growth in the test with HCT-15 colon is 22.9%; in the test on HT29 colon, 14.3%; in the test on SNB-75 CNS it was 63%; in the test with SNB-19 CNS, 35.9%; in the test on U251 CNS it was 35.2%; with PC-3 prostate, 49%. The growth with SK-MEL-5 melanoma is 60.5%; in the test on UACC-62 melanoma, 50.3%; with LOX IMVI melanoma it was 12.3%; in the test on SK-MEL-28 melanoma, 78.5%; with SK-MEL-2 melanoma it was 81.4%; with EKVX NSCLC, 32%. Moreover, the growth with SN12C renal was 32.8%; in the test with UO-31 renal it was 24%; with TK-10 renal, 64.1%; in the test on ACHN renal, 17.1%; in the test with CAKI-1 renal, 27%; with A498 renal, -12.6% (active). The growth is 46.3% with CCRF-CEM leukemia and 14.9% with MOLT-4 leukemia.
Turning to `COc1ccc(-c2nc3c(c(-c4ccc(Cl)cc4)nn3-c3ccccc3)c(-c3ccccc3)c2C#N)cc1`, the growth was 109% in the test on HCT-15 colon; 101% with HT29 colon; 85.7% with SNB-75 CNS; 103% with SNB-19 CNS; 99.6% in the test with U251 CNS; 91.3% in the test on PC-3 prostate. The growth in the test on SK-MEL-5 melanoma is 100%; with UACC-62 melanoma it was 98.5%; with LOX IMVI melanoma it was 101%; with SK-MEL-28 melanoma it was 108%; in the test on SK-MEL-2 melanoma, 109%; in the test on EKVX NSCLC it was 107%. The growth in the test with SN12C renal was 105%; with UO-31 renal, 101%; in the test with TK-10 renal, 120%; in the test on ACHN renal, 107%; in the test on CAKI-1 renal it was 94.8%; in the test on A498 renal, 111%. The growth with CCRF-CEM leukemia and in the test on MOLT-4 leukemia was 102% each time.
